# Test results published in PMC7862700, “An all-to-all approach to the identification of sequence-specific readers for epigenetic DNA modifications on cytosine”.
# Columns and labels:
# Assay in all cases: DAPPL (digital affinity profiling via proximity ligation, sequencing); 10 mM Tris-HCl pH 7.5, 50 mM NaCl, 1 mM DTT, 4% glycerol, room temperature, 30 min; GST-TFs on glutathione beads, 16-mer random dsDNA library, 0.1% formaldehyde crosslink after washing; high values mean tight binding
# Details in all cases: protein: recombinant; tags: N-terminal GST; dsDNA, one strand shown
# FEV = target: T1, FEV (Homo sapiens, UniProt Q99581 1-238)
# T1 sequence: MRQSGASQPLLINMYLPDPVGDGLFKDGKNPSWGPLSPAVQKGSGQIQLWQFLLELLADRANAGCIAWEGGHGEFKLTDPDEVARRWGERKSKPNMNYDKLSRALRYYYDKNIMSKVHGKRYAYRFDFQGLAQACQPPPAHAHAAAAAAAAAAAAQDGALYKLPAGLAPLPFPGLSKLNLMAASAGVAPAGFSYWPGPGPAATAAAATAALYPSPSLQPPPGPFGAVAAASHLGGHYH
# Procedure, shortened: (§1)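 Binding signal is given per hexamer as its read frequency for a factor divided by its frequency in the tag-only sample. GST-fused human transcription factors were expressed in yeast, captured on glutathione beads, barcoded with DNA and pooled with that sample, then incubated with 200 nmole of a 16-mer random double-stranded DNA library in Tris/NaCl/DTT/glycerol buffer for 30 min at room temperature. The pools were then washed, crosslinked, proximity-ligated, amplified by PCR and sequenced on an Illumina NextSeq500.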
# ETV5 = ETV5 (Homo sapiens, UniProt P41161 1-510)
# Procedure, shortened: as §1
# SPIC = target: T2, SPIC (Homo sapiens, UniProt Q8N5J4 1-248)
# T2 sequence: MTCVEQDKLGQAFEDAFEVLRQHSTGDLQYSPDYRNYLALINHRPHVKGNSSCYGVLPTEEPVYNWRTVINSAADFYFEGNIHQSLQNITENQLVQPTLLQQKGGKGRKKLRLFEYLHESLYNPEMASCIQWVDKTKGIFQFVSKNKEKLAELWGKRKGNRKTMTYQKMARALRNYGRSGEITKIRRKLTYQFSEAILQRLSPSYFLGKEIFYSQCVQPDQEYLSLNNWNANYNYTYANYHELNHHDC
# Procedure, shortened: as §1
# ELF4 = ELF4 (Homo sapiens, UniProt Q99607 1-663)
# Procedure, shortened: as §1
# ELK4 = target: T3, ELK4 (Homo sapiens, UniProt P28324-2 1-405)
# T3 sequence: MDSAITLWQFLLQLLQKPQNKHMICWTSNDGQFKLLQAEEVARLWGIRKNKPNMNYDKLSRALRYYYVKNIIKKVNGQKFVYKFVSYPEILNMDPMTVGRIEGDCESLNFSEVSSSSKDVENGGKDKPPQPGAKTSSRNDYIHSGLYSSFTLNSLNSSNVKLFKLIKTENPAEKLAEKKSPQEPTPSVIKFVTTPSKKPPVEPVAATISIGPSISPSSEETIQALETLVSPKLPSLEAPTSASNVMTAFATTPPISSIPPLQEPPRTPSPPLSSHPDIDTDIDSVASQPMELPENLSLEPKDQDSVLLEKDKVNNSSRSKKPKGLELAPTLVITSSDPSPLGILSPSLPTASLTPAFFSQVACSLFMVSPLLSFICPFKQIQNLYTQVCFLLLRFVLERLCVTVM
# Procedure, shortened: as §1
# ETV2 = target: T4, ETV2 (Homo sapiens, UniProt O00321 1-342)
# T4 sequence: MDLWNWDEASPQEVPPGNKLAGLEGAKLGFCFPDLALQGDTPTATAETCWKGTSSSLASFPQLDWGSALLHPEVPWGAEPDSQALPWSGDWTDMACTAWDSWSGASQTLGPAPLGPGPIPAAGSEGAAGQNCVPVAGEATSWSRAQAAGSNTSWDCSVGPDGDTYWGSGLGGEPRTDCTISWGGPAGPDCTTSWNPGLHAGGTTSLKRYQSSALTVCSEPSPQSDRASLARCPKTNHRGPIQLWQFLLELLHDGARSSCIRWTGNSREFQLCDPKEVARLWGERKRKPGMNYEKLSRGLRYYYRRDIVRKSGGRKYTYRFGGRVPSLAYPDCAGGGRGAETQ
# Procedure, shortened: as §1
# ELF3 = target: T5, ELF3 (Homo sapiens, UniProt P78545 1-371)
# T5 sequence: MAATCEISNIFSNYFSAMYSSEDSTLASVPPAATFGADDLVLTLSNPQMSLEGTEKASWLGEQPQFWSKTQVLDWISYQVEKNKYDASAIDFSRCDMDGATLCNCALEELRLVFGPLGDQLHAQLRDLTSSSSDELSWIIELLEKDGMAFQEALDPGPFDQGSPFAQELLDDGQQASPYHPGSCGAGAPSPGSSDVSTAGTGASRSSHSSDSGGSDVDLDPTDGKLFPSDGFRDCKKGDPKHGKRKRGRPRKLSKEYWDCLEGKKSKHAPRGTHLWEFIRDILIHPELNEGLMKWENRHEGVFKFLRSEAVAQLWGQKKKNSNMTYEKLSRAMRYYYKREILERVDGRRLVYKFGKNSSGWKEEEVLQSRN
# Procedure, shortened: as §1
# ETV1 = ETV1 (Homo sapiens, UniProt P50549 1-477)
# Procedure, shortened: as §1
# ERF = target: T6, ERF (Homo sapiens, UniProt P50548 1-548)
# T6 sequence: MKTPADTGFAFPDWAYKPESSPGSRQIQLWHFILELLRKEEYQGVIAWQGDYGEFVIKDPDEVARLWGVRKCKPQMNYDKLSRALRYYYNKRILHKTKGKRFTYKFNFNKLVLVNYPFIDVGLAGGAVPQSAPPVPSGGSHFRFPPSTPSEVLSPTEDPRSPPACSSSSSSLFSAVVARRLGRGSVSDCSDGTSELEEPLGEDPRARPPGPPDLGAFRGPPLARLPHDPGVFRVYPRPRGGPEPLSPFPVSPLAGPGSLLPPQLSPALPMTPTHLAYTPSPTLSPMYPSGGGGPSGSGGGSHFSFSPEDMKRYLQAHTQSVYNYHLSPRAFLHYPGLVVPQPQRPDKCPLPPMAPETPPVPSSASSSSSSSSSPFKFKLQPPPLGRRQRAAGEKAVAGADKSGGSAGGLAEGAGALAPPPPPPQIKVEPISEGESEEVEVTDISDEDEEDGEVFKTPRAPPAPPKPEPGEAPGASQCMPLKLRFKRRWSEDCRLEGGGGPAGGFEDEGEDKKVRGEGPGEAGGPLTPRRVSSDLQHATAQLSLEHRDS
# Procedure, shortened: as §1
# ETV3L = target: T7, ETV3L (Homo sapiens, UniProt Q6ZN32 1-361)
# T7 sequence: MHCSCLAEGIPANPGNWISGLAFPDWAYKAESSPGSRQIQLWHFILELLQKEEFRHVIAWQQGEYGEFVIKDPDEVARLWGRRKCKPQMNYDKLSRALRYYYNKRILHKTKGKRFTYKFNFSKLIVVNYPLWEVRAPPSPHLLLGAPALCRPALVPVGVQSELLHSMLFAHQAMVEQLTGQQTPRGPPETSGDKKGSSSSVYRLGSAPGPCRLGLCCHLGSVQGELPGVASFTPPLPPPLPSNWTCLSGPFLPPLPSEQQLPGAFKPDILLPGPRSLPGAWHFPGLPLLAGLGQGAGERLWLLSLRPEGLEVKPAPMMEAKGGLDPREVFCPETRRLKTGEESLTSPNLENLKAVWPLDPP
# Procedure, shortened: as §1
# ETS2 = target: T8, ETS2 (Homo sapiens, UniProt P15036 1-469)
# T8 sequence: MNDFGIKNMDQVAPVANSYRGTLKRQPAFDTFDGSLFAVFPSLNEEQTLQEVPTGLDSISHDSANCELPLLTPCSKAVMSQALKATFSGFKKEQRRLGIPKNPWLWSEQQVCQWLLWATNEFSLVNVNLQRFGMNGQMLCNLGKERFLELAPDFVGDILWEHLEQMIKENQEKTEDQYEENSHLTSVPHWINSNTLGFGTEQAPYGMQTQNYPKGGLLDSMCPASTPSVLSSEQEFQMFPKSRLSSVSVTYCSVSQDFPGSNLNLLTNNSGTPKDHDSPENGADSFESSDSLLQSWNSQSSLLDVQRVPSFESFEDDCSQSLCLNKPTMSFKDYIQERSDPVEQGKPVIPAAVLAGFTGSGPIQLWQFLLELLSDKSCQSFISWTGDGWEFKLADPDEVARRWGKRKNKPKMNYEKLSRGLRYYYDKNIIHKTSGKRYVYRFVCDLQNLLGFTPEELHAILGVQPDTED
# Procedure, shortened: as §1
# SPDEF = target: T9, SPDEF (Homo sapiens, UniProt O95238 1-335)
# T9 sequence: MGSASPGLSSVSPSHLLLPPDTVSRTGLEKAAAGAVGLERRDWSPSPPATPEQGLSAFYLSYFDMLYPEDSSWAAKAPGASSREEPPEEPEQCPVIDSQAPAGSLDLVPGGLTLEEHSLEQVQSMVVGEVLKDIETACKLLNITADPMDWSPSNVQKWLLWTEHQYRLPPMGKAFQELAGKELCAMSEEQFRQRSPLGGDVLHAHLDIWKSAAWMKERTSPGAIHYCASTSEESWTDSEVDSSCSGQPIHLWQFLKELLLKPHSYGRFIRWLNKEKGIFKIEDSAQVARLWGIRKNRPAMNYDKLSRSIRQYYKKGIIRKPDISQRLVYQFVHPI
# Procedure, shortened: as §1
# ETV7 = target: T10, ETV7 (Homo sapiens, UniProt Q9Y603 1-341)
# T10 sequence: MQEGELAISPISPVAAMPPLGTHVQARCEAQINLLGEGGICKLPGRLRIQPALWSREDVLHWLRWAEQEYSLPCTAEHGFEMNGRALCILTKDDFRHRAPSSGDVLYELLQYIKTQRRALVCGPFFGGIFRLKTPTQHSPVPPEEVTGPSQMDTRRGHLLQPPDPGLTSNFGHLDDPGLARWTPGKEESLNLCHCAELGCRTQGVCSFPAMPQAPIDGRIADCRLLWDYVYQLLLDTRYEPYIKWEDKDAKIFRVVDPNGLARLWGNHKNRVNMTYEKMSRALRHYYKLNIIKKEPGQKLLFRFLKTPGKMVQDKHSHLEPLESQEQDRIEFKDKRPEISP
# Procedure, shortened: as §1
# ELF5 = target: T11, ELF5 (Homo sapiens, UniProt Q9UKW6-2 1-255)
# T11 sequence: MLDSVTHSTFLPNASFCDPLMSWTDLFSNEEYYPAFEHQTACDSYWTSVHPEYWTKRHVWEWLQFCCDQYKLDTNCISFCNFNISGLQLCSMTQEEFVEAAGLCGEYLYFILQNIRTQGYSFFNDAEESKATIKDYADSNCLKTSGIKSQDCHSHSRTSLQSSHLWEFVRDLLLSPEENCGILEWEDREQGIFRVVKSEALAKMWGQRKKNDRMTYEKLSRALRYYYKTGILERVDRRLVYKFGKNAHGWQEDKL
# Procedure, shortened: as §1
# ETV3 = target: T12, ETV3 (Homo sapiens, UniProt P41162-2 1-143)
# T12 sequence: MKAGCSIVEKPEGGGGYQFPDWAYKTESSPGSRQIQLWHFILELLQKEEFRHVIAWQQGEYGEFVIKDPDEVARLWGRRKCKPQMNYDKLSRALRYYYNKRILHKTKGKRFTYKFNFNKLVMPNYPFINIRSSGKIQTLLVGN
# Procedure, shortened: as §1
# ETV6 = ETV6 (Homo sapiens, UniProt P41212 1-452)
# Procedure, shortened: as §1
# Sequence of ETV1 (P50549 whole entry): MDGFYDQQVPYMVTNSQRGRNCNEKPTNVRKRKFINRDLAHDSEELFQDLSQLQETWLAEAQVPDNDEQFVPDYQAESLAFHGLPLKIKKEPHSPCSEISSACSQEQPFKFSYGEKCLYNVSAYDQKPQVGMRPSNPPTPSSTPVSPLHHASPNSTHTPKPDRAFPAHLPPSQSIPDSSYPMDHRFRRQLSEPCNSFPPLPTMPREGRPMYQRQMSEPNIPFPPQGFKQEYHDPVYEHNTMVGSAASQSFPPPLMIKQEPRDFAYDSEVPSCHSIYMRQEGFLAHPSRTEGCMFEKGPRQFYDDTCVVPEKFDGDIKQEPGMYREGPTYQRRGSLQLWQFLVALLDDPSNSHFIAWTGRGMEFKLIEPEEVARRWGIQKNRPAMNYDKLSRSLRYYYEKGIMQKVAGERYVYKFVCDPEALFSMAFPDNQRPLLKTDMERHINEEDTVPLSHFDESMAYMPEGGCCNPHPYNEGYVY
# Sequence of ETV5 (P41161 whole entry): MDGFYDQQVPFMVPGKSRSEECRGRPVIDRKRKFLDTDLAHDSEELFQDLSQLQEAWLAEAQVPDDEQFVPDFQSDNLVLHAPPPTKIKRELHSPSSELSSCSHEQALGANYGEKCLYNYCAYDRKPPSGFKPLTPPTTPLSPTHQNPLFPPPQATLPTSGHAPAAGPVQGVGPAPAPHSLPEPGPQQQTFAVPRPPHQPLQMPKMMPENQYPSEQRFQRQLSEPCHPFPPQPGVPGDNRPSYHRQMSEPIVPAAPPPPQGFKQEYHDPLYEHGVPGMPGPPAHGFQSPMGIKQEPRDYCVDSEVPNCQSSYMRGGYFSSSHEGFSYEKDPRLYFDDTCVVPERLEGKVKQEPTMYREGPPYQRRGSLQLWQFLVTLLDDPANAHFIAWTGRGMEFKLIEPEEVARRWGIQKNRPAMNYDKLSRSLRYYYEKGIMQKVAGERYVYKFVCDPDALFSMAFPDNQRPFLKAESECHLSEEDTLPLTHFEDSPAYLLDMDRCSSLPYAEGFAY
# Sequence of ETV6 (P41212 whole entry): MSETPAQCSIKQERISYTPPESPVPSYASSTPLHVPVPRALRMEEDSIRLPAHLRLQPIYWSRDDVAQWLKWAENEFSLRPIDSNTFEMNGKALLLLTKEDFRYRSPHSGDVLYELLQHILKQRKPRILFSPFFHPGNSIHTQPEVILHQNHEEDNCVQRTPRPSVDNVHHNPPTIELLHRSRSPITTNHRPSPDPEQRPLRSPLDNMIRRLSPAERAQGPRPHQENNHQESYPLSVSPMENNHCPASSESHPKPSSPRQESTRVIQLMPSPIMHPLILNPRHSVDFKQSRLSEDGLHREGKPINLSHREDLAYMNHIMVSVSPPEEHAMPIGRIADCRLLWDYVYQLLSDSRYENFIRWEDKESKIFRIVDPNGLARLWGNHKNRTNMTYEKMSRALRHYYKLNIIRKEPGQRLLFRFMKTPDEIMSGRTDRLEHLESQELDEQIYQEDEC
# Sequence of ELF4 (Q99607 whole entry): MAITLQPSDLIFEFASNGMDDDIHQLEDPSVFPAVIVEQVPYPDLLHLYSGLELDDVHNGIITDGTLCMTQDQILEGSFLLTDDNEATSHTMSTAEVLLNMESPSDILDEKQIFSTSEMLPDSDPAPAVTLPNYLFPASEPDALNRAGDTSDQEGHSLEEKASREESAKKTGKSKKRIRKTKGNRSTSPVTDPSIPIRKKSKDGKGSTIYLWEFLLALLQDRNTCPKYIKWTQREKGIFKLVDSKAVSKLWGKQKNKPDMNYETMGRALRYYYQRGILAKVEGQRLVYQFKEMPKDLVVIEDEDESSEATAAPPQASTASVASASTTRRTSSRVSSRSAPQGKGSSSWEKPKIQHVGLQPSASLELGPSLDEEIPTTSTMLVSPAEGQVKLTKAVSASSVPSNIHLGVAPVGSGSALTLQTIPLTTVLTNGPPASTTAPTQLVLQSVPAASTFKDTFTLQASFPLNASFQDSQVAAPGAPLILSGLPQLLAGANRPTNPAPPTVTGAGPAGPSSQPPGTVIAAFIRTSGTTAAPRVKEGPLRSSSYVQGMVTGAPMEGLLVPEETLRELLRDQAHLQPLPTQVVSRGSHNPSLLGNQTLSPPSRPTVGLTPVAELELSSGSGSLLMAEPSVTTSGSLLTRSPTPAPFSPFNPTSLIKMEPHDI
sequence,measurement,setting,value
GTCCCG,binding signal,FEV,"1.24 fold enrichment (6-mer frequency, TF over GST control)"
same,binding signal,ETV5,"1.19 fold enrichment (6-mer frequency, TF over GST control)"
same,binding signal,SPIC,"1.23 fold enrichment (6-mer frequency, TF over GST control)"
same,binding signal,ELF4,"1.17 fold enrichment (6-mer frequency, TF over GST control)"
same,binding signal,ELK4,"1.23 fold enrichment (6-mer frequency, TF over GST control)"
same,binding signal,ETV2,"1.06 fold enrichment (6-mer frequency, TF over GST control)"
same,binding signal,ELF3,"1.26 fold enrichment (6-mer frequency, TF over GST control)"
same,binding signal,ETV1,"1.27 fold enrichment (6-mer frequency, TF over GST control)"
same,binding signal,ERF,"1.22 fold enrichment (6-mer frequency, TF over GST control)"
same,binding signal,ETV3L,"1.3 fold enrichment (6-mer frequency, TF over GST control)"
same,binding signal,ETS2,"1.22 fold enrichment (6-mer frequency, TF over GST control)"
same,binding signal,SPDEF,"1.34 fold enrichment (6-mer frequency, TF over GST control)"
same,binding signal,ETV7,"1.19 fold enrichment (6-mer frequency, TF over GST control)"
same,binding signal,ELF5,"1.23 fold enrichment (6-mer frequency, TF over GST control)"
same,binding signal,ETV3,"1.32 fold enrichment (6-mer frequency, TF over GST control)"
same,binding signal,ETV6,"1.13 fold enrichment (6-mer frequency, TF over GST control)"
